The text below walks through data of PubChem BioAssay (NCI).

Common to all, as to assay: NCI-60 one-dose screen, 48 h (100 = growth as untreated, 0 = no growth, -100 = all killed)
Settings in all cases: 10 µM unless noted

Test [1] deals with HCT-15 colon.
Test [2] concerns HT29 colon.
Test [3] deals with SNB-75 CNS.
The test system of test [4] is SNB-19 CNS.
Test [5] relates to U251 CNS.
Test [6] has as its system PC-3 prostate.
In test [7] the test system is SK-MEL-5 melanoma.
Test [8] deals with UACC-62 melanoma.
The test system of test [9] is LOX IMVI melanoma.
In test [10] the test system is SK-MEL-28 melanoma.

The panel holds about 83,000 compounds, 20% with a hit somewhere; the sample as a whole holds those more often.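 In brief: 96-well plates, 48 h treatment, single concentration, percent growth endpoint.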 Values without a mark were called inactive. Calls of active or inactive are those of the source. Rule for the calls: active = growth percent below 10; inactive = the rest.

Take `CCOC(=O)c1noc2c1CCc1cn(Cc3cc(OC)cc(OC)c3)cc1-2`: the growth in test [1] is 96.4%; in [2], 75.4%; in [3], 95.8%; in test [4], 113%; in test [5], 110%; in [6], 92.8%. Further, the growth was 101% in test [7], 103% in [8], 95.5% in [9] and 105% in [10].
For the compound `O=C(c1ccccc1)[C@H]1[C@@H]2CCCN2[C@]2(C(=O)Nc3ccc(F)cc32)[C@]12C(=O)Nc1ccccc12`, the growth in [1] was 86.9%; in [2], 89.8%; in [3], 83.2%; in test [4], 90.8%; in [5], 80.5%; in test [6], 65.7%. The growth in [7] is 83.6%; in test [8], 70.7%; in test [9] it was 91.3%; in test [10], 92.8%.
In the case of `CN1CCN(CC(O)COc2c(Br)c(Br)c(Br)c3c2OC(C)(C)C3)CC1` (stereo not given), the growth is 28.7% in test [1]; -12.8% (active) in test [2]; 90.7% in test [3]; 92.7% in test [4]; 56.4% in [5]; 53% in [6]. The growth in test [7] is -86% (active); in test [8] it was -59.5% (active); in [9], 4.05% (active); in [10], -89.2% (active).
As for `CS(=O)(=O)Nc1cccc(-c2ccc3ncnc(Nc4cncc(Cl)c4)c3c2)c1`, the growth in test [1] was 16%; in [2], 5.04% (active); in test [3] it was 19.8%; in test [4] it was 51.4%; in test [5], 23.8%; in [6] it was 19.8%. In addition, the growth in [7] was 35.6%; in test [8] it was 29%; in test [9] it was 11%; in test [10] it was 43.7%.
Regarding `CCCCCCCCCCCCCCCCCCNCc1ccc(Cl)cc1`, the growth in test [1] was -87.1% (active); in test [2] it was -94.7% (active); in test [3] it was -60.9% (active); in test [4], -67.6% (active); in test [5], -84.8% (active); in test [6] it was -89.3% (active). The growth is 11.8% in [7], -46.7% (active) in [8], -74.6% (active) in test [9] and 27.2% in [10].
On to `COc1ccc(C2=NN(C(=O)COc3ccc(Cl)cc3)C(O)(c3cc(F)c(Cl)cc3Cl)C2)cc1` (stereo not given), for which the growth in test [1] is 98.6%; in test [2] it was 99.4%; in [3], 88.2%; in test [4], 94.7%; in [5], 104%; in test [6], 75%. The growth in test [7] is 114%; in test [8], 111%; in test [9], 83.8%; in test [10], 103%.
For the compound `O=S(=O)(CCN1CCOCC1)Nc1cncc(-c2ccc3ncnc(Nc4ccc(F)c(Cl)c4)c3c2)c1`, the growth in [1] is 84.6%; in test [2] it was 73.6%; in test [3], 56.3%; in [4], 61%; in [5], 68.9%; in test [6], 53.2%. The growth in test [7] was 95.4%; in test [8], 77.5%; in [9], 56.6%; in test [10], 81.7%.
Turning to `COC1OCC(OS(=O)(=O)c2ccc(C)cc2)C(OC(=O)c2ccccc2)C1OC(=O)c1ccccc1` (stereo not given), the growth in test [1] was 38.3%; in [2] it was 7.49% (active); in test [3] it was 32.5%; in [4] it was 61.2%; in [5] it was 39.3%; in test [6], 47.8%. Besides, the growth was 30.7% in test [7], 36.1% in [8], 44.8% in test [9] and 57.7% in test [10].
For the compound `COc1ccc2c(-c3ccc(F)cc3)c(C#N)c(=NC(C)=O)oc2c1`, the growth in test [1] was 25.8%; in [2], 95.6%; in test [3], 34%; in test [4], 33.7%; in test [5], 39.5%; in test [6], 30.6%. Besides, the growth is 24.7% in test [7], 32.1% in [8], 41.9% in test [9] and 69.7% in test [10].
